Test results taken from PubChem BioAssay AID1159580 (chemical genetic matrix, 2015).
Values joined by “and” are separate entries in the source; they are usually repeats but may differ in a detail not shown here. Identical values can stand only once. In all, about 5,500 compounds went through this assay and about 2,000 (36%) were called active. Another 18% or so got no clear call; they are omitted. Cut-off read from the data, not from the text of the source: active = normalized growth mostly below about 0.91 (no sharp cut-off); inconclusive = no clear call, values can overlap the other calls; inactive = mostly above about 0.92. The list shows a part of the results.

Test: chemical genetic growth profiling, strain panel (AID 1159580);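 note: tested at 20 µM; growth read once vehicle control cultures reached saturation at 30 °C; 1 = growth at the plate median or of vehicle wells; lower values mean less growth of the strain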
Conditions: growth OD

Measured: normalized growth

OC(CCN1CCCCC1)(c1ccccc1)C1CCCCC1 (stereo unspecified)
inactive: S. cerevisiae deletion strains, locus YJR075W, strain HOC1, active compounds read low 1.01 and 0.98 | S. cerevisiae deletion strains, locus YKL009W, strain mrt4, active compounds read low 0.999 | S. cerevisiae deletion strains, locus YKL068W, active compounds read low 0.997 | S. cerevisiae deletion strains, locus YKL085W, strain MDH1 (second series), active compounds read low 0.998 | S. cerevisiae deletion strains, locus YKL085W, strain MDH1, active compounds read low 0.998 | S. cerevisiae deletion strains, locus YKL160W, strain elf1, active compounds read low 0.96 | S. cerevisiae deletion strains, locus YKL190W, strain CNB1, active compounds read low 1.01 | S. cerevisiae deletion strains, locus YKR001C, strain vps1, active compounds read low 0.985 | S. cerevisiae deletion strains, locus YKR026C, strain gcn3, active compounds read low 0.971 | S. cerevisiae deletion strains, locus YKR091W, strain srl3, active compounds read low 0.978 | S. cerevisiae deletion strains, locus YLL001W, strain dnm1, active compounds read low 0.918 | S. cerevisiae deletion strains, locus YLL026W, active compounds read low 0.981 | S. cerevisiae deletion strains, locus YLL041C, strain sdh2, active compounds read low 0.975 | S. cerevisiae deletion strains, locus YLR027C, strain aat2, active compounds read low 0.954 | S. cerevisiae deletion strains, locus YLR039C, strain RIC1, active compounds read low 1.12 | S. cerevisiae deletion strains, locus YLR058C, strain SHM2, active compounds read low 1.01 | S. cerevisiae deletion strains, locus YLR102C, strain apc9, active compounds read low 0.995 | S. cerevisiae deletion strains, locus YLR113W, strain HOG1, active compounds read low 0.991 | S. cerevisiae deletion strains, locus YLR221C, strain rsa3, active compounds read low 1.01 | S. cerevisiae deletion strains, locus YLR258W, strain gsy2, active compounds read low 0.992 | S. cerevisiae deletion strains, locus YLR262C, strain YPT6 (second series), active compounds read low 0.989 | S. cerevisiae deletion strains, locus YLR262C, strain YPT6, active compounds read low 1.1 | S. cerevisiae deletion strains, locus YLR268W, strain sec22, active compounds read low 0.98 | S. cerevisiae deletion strains, locus YLR320W, strain mms22, active compounds read low 0.961 | S. cerevisiae deletion strains, locus YLR330W, strain CHS5, active compounds read low 1.01 | S. cerevisiae deletion strains, locus YLR342W, strain FKS1 (second series), active compounds read low 1 | S. cerevisiae deletion strains, locus YLR342W, strain FKS1, active compounds read low 0.959 | S. cerevisiae deletion strains, locus YLR357W, strain rsc2, active compounds read low 0.939 | S. cerevisiae deletion strains, locus YLR370C, strain arc18, active compounds read low 0.974 | S. cerevisiae deletion strains, locus YLR371W, strain rom2, active compounds read low 1 | S. cerevisiae deletion strains, locus YLR384C, strain iki3, active compounds read low 0.961 | S. cerevisiae deletion strains, locus YLR418C, strain cdc73, active compounds read low 0.966 | S. cerevisiae deletion strains, locus YML016C, strain PPZ1, active compounds read low 1.01 | S. cerevisiae deletion strains, locus YML032C, strain rad52, active compounds read low 0.986 | S. cerevisiae deletion strains, locus YML120C, strain ndi1, active compounds read low 0.97 | S. cerevisiae deletion strains, locus YML124C, strain tub3, active compounds read low 0.997 | S. cerevisiae deletion strains, locus YMR058W, strain fet3, active compounds read low 0.964 | S. cerevisiae deletion strains, locus YMR078C, strain ctf18, active compounds read low 0.998 | S. cerevisiae deletion strains, locus YMR125W, strain sto1, active compounds read low 0.977 | S. cerevisiae deletion strains, locus YMR129W, active compounds read low 0.98 | S. cerevisiae deletion strains, locus YMR205C, strain PFK2, active compounds read low 0.955 | S. cerevisiae deletion strains, locus YMR223W, strain ubp8, active compounds read low 1.01 | S. cerevisiae deletion strains, locus YMR231W, strain pep5, active compounds read low 0.973 | S. cerevisiae deletion strains, locus YMR263W, strain SAP30, active compounds read low 1.01 and 0.983 | S. cerevisiae deletion strains, locus YMR307W, strain GAS1, active compounds read low 1.01 and 0.985 | S. cerevisiae deletion strains, locus YNL067W, strain RPL9B, active compounds read low 1 | S. cerevisiae deletion strains, locus YNL071W, strain lat1, active compounds read low 0.98 | S. cerevisiae deletion strains, locus YNL128W, strain TEP1, active compounds read low 1.02 | S. cerevisiae deletion strains, locus YNL153C, strain GIM3, active compounds read low 1 | S. cerevisiae deletion strains, locus YNL175C, strain NOP13, active compounds read low 1.01 | S. cerevisiae deletion strains, locus YNL183C, strain NPR1, active compounds read low 0.935 | S. cerevisiae deletion strains, locus YNL197C, strain WHI3, active compounds read low 1.03 | S. cerevisiae deletion strains, locus YNL209W, strain ssb2, active compounds read low 0.993 | S. cerevisiae deletion strains, locus YNL224C, strain SQS1, active compounds read low 0.998 | S. cerevisiae deletion strains, locus YNL233W, strain BNI4, active compounds read low 0.998 | S. cerevisiae deletion strains, locus YNL248C, strain rpa49, active compounds read low 0.995 | S. cerevisiae deletion strains, locus YNL250W, strain rad50, active compounds read low 0.999 | S. cerevisiae deletion strains, locus YNL271C, strain bni1, active compounds read low 0.989 | S. cerevisiae deletion strains, locus YNL298W, strain CLA4, active compounds read low 1.02 | S. cerevisiae deletion strains, locus YNL307C, strain MCK1, active compounds read low 0.998 | S. cerevisiae deletion strains, locus YNL322C, strain KRE1 (second series), active compounds read low 0.976 | S. cerevisiae deletion strains, locus YNL322C, strain KRE1, active compounds read low 1.01 | S. cerevisiae deletion strains, locus YNR049C, strain mso1, active compounds read low 0.967 | S. cerevisiae deletion strains, locus YNR052C, strain pop2, active compounds read low 1 | S. cerevisiae deletion strains, locus YOL006C, strain TOP1, active compounds read low 0.951 | S. cerevisiae deletion strains, locus YOL012C, strain htz1 0.776 | S. cerevisiae deletion strains, locus YOL147C, strain pex11, active compounds read low 0.994 | S. cerevisiae deletion strains, locus YOR001W, strain rrp6, active compounds read low 0.949 | S. cerevisiae deletion strains, locus YOR061W, strain CKA2, active compounds read low 1.01 | S. cerevisiae deletion strains, locus YOR069W, strain VPS5, active compounds read low 1.01 | S. cerevisiae deletion strains, locus YOR070C, strain gyp1, active compounds read low 0.986 | S. cerevisiae deletion strains, locus YOR080W, strain dia2, active compounds read low 0.971 | S. cerevisiae deletion strains, locus YOR083W, strain WHI5 (second series), active compounds read low 0.994 | S. cerevisiae deletion strains, locus YOR083W, strain WHI5, active compounds read low 0.951 | S. cerevisiae deletion strains, locus YOR106W, strain vam3, active compounds read low 0.936 | S. cerevisiae deletion strains, locus YOR136W, strain idh2, active compounds read low 1 | S. cerevisiae deletion strains, locus YOR144C, strain elg1, active compounds read low 0.993 | S. cerevisiae deletion strains, locus YOR184W, strain ser1, active compounds read low 1.01 | S. cerevisiae deletion strains, locus YOR231W, strain MKK1, active compounds read low 0.984 | S. cerevisiae deletion strains, locus YOR265W, strain rbl2, active compounds read low 0.983 | S. cerevisiae deletion strains, locus YOR270C, strain vph1, active compounds read low 0.849 | S. cerevisiae deletion strains, locus YOR290C, strain snf2, active compounds read low 0.989 | S. cerevisiae deletion strains, locus YOR316C, strain cot1, active compounds read low 1 | S. cerevisiae deletion strains, locus YPL051W, strain arl3, active compounds read low 0.984 | S. cerevisiae deletion strains, locus YPL055C, strain LGE1, active compounds read low 1.03 and 0.971 | S. cerevisiae deletion strains, locus YPL078C, strain atp4, active compounds read low 0.931 | S. cerevisiae deletion strains, locus YPL106C, strain sse1, active compounds read low 1.01 | S. cerevisiae deletion strains, locus YPL240C, strain hsp82, active compounds read low 0.976 | S. cerevisiae deletion strains, locus YPL241C, strain CIN2, active compounds read low 1.01 | S. cerevisiae deletion strains, locus YPL256C, strain CLN2, active compounds read low 0.962 | S. cerevisiae deletion strains, locus YPR119W, strain clb2, active compounds read low 0.998 | S. cerevisiae deletion strains, locus YPR141C, strain kar3, active compounds read low 1.01 | S. cerevisiae deletion strains, locus YPR163C, strain tif3, active compounds read low 0.988 | S. cerevisiae deletion strains, locus YPR167C, strain met16, active compounds read low 0.998 | S. cerevisiae deletion strains, strain wtn01, active compounds read low 0.993 | S. cerevisiae strains, strain wild type, active compounds read low 1.01
